# According to paper PMC5540273 (PLoS ONE, 2017):
# How the values were obtained:
# Conditions in all cases: concentration: 1 μM, replicates: in singlicate; n = 1
# FLT3-autoinhibited = tested on: FLT3-autoinhibited
# FLT3 = tested on: FLT3
# FLT4 = tested on: FLT4
# FRK = tested on: FRK
# FYN = tested on: FYN
# GAK = tested on: GAK
# GCN2(Kin.Dom.2,S808G) = tested on: T1, GCN2(Kin.Dom.2,S808G)
# T1 construct: gene EIF2AK4
# GRK1 = tested on: GRK1
# GRK2 = tested on: T2, GRK2
# T2 construct: gene ADRBK1
# GRK3 = tested on: T3, GRK3
# T3 construct: gene ADRBK2
# GRK4 = tested on: GRK4
# GRK7 = tested on: GRK7
# GSK3A = tested on: GSK3A
# GSK3B = tested on: GSK3B
# HASPIN = tested on: T4, HASPIN
# T4 construct: gene GSG2
# HCK = tested on: HCK
# HIPK1 = tested on: HIPK1
# HIPK2 = tested on: HIPK2
# HIPK3 = tested on: HIPK3
# HIPK4 = tested on: HIPK4
# 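Further: KINOMEscan kinase panel screen.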
SMILES,%Inh (FLT3-autoinhibited),%Inh (FLT3),%Inh (FLT4),%Inh (FRK),%Inh (FYN),%Inh (GAK),"%Inh (GCN2(Kin.Dom.2,S808G))",%Inh (GRK1),%Inh (GRK2),%Inh (GRK3),%Inh (GRK4),%Inh (GRK7),%Inh (GSK3A),%Inh (GSK3B),%Inh (HASPIN),%Inh (HCK),%Inh (HIPK1),%Inh (HIPK2),%Inh (HIPK3),%Inh (HIPK4)
Fc1ccc(-c2nn3c(OCC(F)(F)F)cccc3c2-c2ccncc2)cc1 [GW514784],0%,4%,0%,5%,0%,85%,0%,0%,0%,45%,0%,0%,10%,0%,67%,0%,0%,0%,5%,0%
Cl.Oc1cccc(Nc2ccnc3cc(-c4ccncc4)ccc23)c1 [GW494601],3%,28%,97.4%,97.6%,95.7%,76%,0%,0%,0%,36%,0%,0%,23%,0%,55%,97.7%,0%,0%,0%,0%
COc1cc(Nc2nccc(N3CCC(NC(=O)c4cccc(NC(C)=O)c4)C3)n2)cc(OC)c1OC (centres unmarked) [GSK1379754],6%,50%,23%,16%,35%,44%,17%,0%,0%,18%,18%,0%,0%,0%,30%,0%,3%,0%,0%,0%
CSc1ccc(-c2cc3ncnc(SCC(=O)O)c3s2)cc1,0%,0%,0%,16%,4%,0%,0%,0%,0%,13%,0%,2%,0%,0%,0%,33%,55%,52%,33%,22%
O=C1Cc2cc(Nc3nc(NCc4cccc(S(=O)(=O)C(F)(F)F)c4)ncc3C(F)(F)F)ccc2N1,0%,0%,0%,0%,0%,8%,28%,0%,30%,22%,8%,0%,47%,0%,8%,21%,0%,7%,0%,0%
Cc1ccc(C(=O)NCC(N)=O)cc1-n1c(C)cc(OCc2ccc(F)cc2F)c(Br)c1=O,0%,13%,0%,25%,20%,6%,0%,20%,0%,0%,0%,0%,58%,0%,0%,21%,46%,0%,0%,0%
CCn1cnc2c(N)ncnc21 [GW345098],0%,13%,13%,10%,15%,0%,6%,0%,0%,0%,0%,0%,6%,9%,25%,30%,33%,5%,30%,0%
CC(C)(C)n1cnc2c(N)ncnc21 [SKF-97359],0%,19%,0%,0%,0%,0%,29%,0%,39%,24%,5%,0%,0%,0%,65%,0%,13%,16%,0%,0%
COC(=O)Nc1nc2cc(Oc3ccc(NC(=O)Nc4cc(F)ccc4F)cc3)ccc2[nH]1.Cl [GW701424],14%,99.2%,85%,20%,0%,0%,0%,11%,0%,50%,0%,0%,3%,11%,0%,6%,0%,0%,5%,29%
Cc1cccc(-c2nc(Nc3ccc4ncsc4c3)c3ccccc3n2)n1 [GW867588],12%,2%,0%,0%,4%,0%,4%,0%,9%,0%,0%,7%,3%,5%,16%,24%,0%,11%,0%,6%
O=C(NCCCN1CCOCC1)c1cccc(Nc2nccc(Nc3ccc(Oc4ccccc4)cc3)n2)c1 [GW663929],33%,90.7%,4%,48%,93.5%,33%,36%,8%,0%,20%,0%,0%,21%,0%,0%,96.9%,14%,0%,0%,5%
COc1ccc(COc2cc(-n3cnc4ccccc43)sc2C(N)=O)cc1 [GSK1024304],0%,4%,1%,0%,16%,17%,0%,0%,0%,10%,1%,0%,14%,0%,0%,0%,18%,18%,21%,8%
[2H]C([2H])(c1cccc(C(F)(F)F)c1C)n1ccn2c(=O)nc(N3CCOCC3)cc12 [GSK2336394],0%,12%,3%,6%,44%,0%,0%,0%,0%,20%,0%,0%,9%,0%,0%,0%,0%,0%,9%,0%
COc1cc2ncn(-c3cc(OCc4sccc4Cl)c(C(N)=O)s3)c2cc1OC [GSK448459],0%,31%,67%,10%,15%,86%,7%,0%,0%,33%,30%,0%,0%,6%,5%,0%,44%,28%,23%,69%
O=c1cc(N2CCOCC2)nc2n(Cc3cccc4ccccc34)ccn12 [GSK2333389],3%,10%,8%,0%,0%,1%,1%,13%,0%,0%,0%,0%,9%,10%,0%,0%,0%,0%,21%,5%
O=C(NCCNc1ccnc(Nc2ccc(F)cc2)n1)c1cc2ccccc2s1 [GSK1379874],0%,0%,9%,6%,0%,0%,0%,0%,0%,0%,0%,0%,0%,6%,19%,0%,0%,0%,0%,0%
